# Assay outcomes as filed in PubChem.
# Only some compounds are listed: those with a hit (about 4% of all), similar ones and a draw of the others.
# TRHR PAM = allosteric enhancers of human TRH receptor; enhancement, % at 2 µM; 360,000 compounds, 0.66% hits; TRHR cells, fluo-8 calcium fluorescence, EC20 TRH enhancement; in the data active = enhancement above about 30%; also: 0% is about no effect
# Target sequence (P34981 whole entry, looked up): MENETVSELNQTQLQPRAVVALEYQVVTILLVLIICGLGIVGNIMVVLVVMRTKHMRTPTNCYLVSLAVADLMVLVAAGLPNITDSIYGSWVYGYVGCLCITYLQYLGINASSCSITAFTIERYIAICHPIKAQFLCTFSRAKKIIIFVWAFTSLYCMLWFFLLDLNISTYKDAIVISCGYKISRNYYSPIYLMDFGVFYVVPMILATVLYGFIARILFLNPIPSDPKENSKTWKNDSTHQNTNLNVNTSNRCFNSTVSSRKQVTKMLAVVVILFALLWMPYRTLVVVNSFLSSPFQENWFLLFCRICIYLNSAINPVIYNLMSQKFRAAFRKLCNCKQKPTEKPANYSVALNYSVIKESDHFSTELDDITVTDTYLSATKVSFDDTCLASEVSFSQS
#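 Enhancer read-out: after compound pinning and an initial kinetic agonist-mode read, an EC20 of TRH (10 nM final) was injected and fluo-8 calcium signal (Ex 480/Em 530) followed at 1 s/cycle for 100 cycles in TRHR-expressing cells.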
# GRP78 ERSR act = ER stress response induction in glioma; U87-MG GRP78 promoter luciferase reporter, 16 h; Potency, µM, inactives show at the top dose activation, most hits filed as activators; 420,000 compounds, 0.02% hits; active = well fitted activation curve with a large enough effect; also: potency is read from the fitted curve at half-maximal effect; series mostly up to about 76 µM; % of control where 0% means no effect; nearly all actives have a fitted effect of over 35% in size
#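 Stably transfected U87-MG glioma cells carrying a GRP78-based luciferase sensor; 16 h compound incubation. Luminescence end-point read 10 min after Bright-Glo addition at room temperature.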
# TRHR agonist = TRH receptor (human) agonism; TRHR cells, calcium flux fluo-8, FDSS agonist mode; activation, % at 2 µM; 360,000 compounds, 0.18% hits; also: 0% is about no effect
#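 Fluo-8-loaded TRHR cells; 10 s baseline, compound added, kinetic Ca2+ fluorescence read 1/s, agonist mode.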
# D1 antag = human D1 dopamine receptor antagonism; HEK293 TREx D1 cells, calcium flux, dopamine EC80; active compounds read low; P21728; activity change, negative = inhibition, % at 10 µM; 360,000 compounds, 3.2% hits; in the data active = activity change below about -30%; also: % is scaled to controls: 0 for no effect and ±100 for the full control effect
#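 Tetracycline-induced HEK293 Trex D1 cells, force-coupled to calcium, dye-loaded; compounds added and read 180 s, then EC80 dopamine added and calcium flux tracked kinetically another 180 s.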
# D1 PAM = potentiators of human D1 dopamine receptor | 360,000 compounds, 0.036% hits | HEK293 TREx D1 cells, calcium flux, dopamine EC20 potentiation | P21728 | potentiation, % at 10 µM | AID 504651; in the data active = potentiation above about 30%; also: 0% is about no effect
# D1 agonist = agonists of human D1 dopamine receptor | P21728 | HEK293 T-REx D1 cells, calcium flux, agonist mode | activation, % at 2 µM | 360,000 compounds, 1% hits | AID 504660; also: 0% is about no effect
#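 Agonism was scored from calcium flux recorded over 180 s (1 read/s) after pintool compound addition, following a 10-cycle baseline. Cells were inducible force-coupled HEK293 TREx D1, plated overnight at 30 C and loaded with no-wash calcium dye.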
# * marks the source's active call; other numbers are inactive results; / = no result shown. Rule as the data show it, unless noted: active = activation above about 30%; inactive = the rest.
SMILES,TRHR PAM,GRP78 ERSR act,TRHR agonist,D1 antag,D1 PAM,D1 agonist
COc1ccc(C)cc1-n1c(-c2ccncc2)n[nH]c1=S,4,-2%,0,-32*,-4,1
O=C(CSc1ccc(-c2ccc(Cl)cc2)nn1)Nc1ccc2c(c1)OCCO2,8,0%,0,-31*,-7,1
CN(CC(=O)NC(=O)NCc1ccccc1)Cc1ccc(Cl)cc1,9,-4%,0,2,-4,1
COc1ccc(C2C3C=CCC(C)C3C(=O)N2Cc2ccccc2)cc1Cl (stereo not given),/,9%,/,/,/,/
Cc1cc2oc(=O)cc(CN3CCCCC3)c2cc1C,-2,0%,0,-9,1,1
O=C(CCc1c[nH]c2ccccc12)N=Nc1c(O)[nH]c2ccccc12,1,-2%,0,-44*,-12,0
O=C(Nc1ccccc1C(F)(F)F)N1CCOc2ccc(Cl)cc21,15,-3%,0,-35*,0,0
N=c1n(CCN2CCCCC2)c2ccccc2n1CC(O)COc1ccccc1 (stereo not given),-3,-7%,0,-3,-6,3
Cn1c(/C=C(\C#N)C(N)=S)ccc1-c1ccc(Br)cc1,10,-9%,-1,-37*,-10,1
CCC1Oc2ccccc2N(CC(=O)NCCN2CCc3ccccc3C2)C1=O (stereo not given),0,-2%,0,-19,-2,6
Cc1ccc(S(=O)(=O)N2CCOCC2)cc1NC(=O)c1cc2c(s1)CCC2,-3,0%,-1,-3,-1,0
CCOc1ccc(OCCCCn2cnc3ccccc3c2=O)cc1,-6,-6%,1,-42*,1,1
CCCN(CCC)S(=O)(=O)c1ccc(C(=O)OCCN2C(=O)c3cccc4c(N5CCOCC5)ccc(c34)C2=O)cc1,0,-4%,21,-16,1,113*
CCCCC#Cc1cncc(C(=O)NN)c1,6,-1%,1,-54*,-3,3
COc1ccc(C(=O)N2CCN(c3nc4c(C)c(Cl)ccc4s3)CC2)c(OC)c1,-1,-4%,0,/,0,6
O=C(Cc1ccc(F)cc1)NC1CCSC1=O (stereo not given),-1,-4%,0,-33*,-2,3
C=CCN(CC=C)C(=O)C1c2ccccc2Oc2ccccc21,/,-4%,/,/,/,/
O=C(Nc1ccc(Cl)cc1)Nc1nc(-c2ccccc2O)cs1,-7,10%,1,-37*,-8,24
CC(C)CNC(=O)COC(=O)c1n[nH]c2ccccc12,0,6%,0,-51*,4,2
CCOC(=O)c1cccc(NC(=O)NC(C)c2c(-n3cccc3)sc3c2CCN(C)C3)c1 (stereo not given),3,-1%,-1,1,-3,36*
O=C(COC(=O)c1cc(Br)ccc1O)Nc1ccc2c(c1)OCO2,-4,2%,1,-26,-7,8
COc1ccc(CNC(=O)COC(=O)CCCOc2ccc(Cl)cc2Cl)cc1,-1,-10%,-1,-3,4,31*
CCN1C(=O)/C(=C2\C=Cc3ccccc3N2CC)SC1=S,-8,3%,0,-33*,-5,-2
COc1ccc(OCC(=O)Nc2cccc(-c3nc4ccccc4s3)c2C)cc1,1,/,-1,-16,-1,35*
COc1ccc(-c2cc(C)no2)cc1S(=O)(=O)N1CC(C)Oc2ccccc21 (stereo not given),1,1%,2,-10,-2,26
SMILES,TRHR PAM,GRP78 ERSR act,TRHR agonist,D1 antag,D1 PAM,D1 agonist
Nc1nonc1C(=O)N/N=C/c1cc(Br)ccc1O,11,2%,45*,-3,-4,63*
Cc1noc(C)c1CC(=O)N1CCOc2c(cc(-c3nc4ccccc4s3)cc2OC2CCOC2)C1 (stereo not given),/,-1%,/,/,/,/
Cc1ccc(C(=O)OCCOc2cccc(Cl)c2)cc1S(=O)(=O)N1CCOCC1,-5,-4%,2,-15,-2,31*
Cc1cc(OCC(=O)Nc2cccc(S(=O)(=O)N3CCCCC3)c2)ccc1Cl,-1,-4%,1,-22,-5,11
CC(=O)c1ccc(N2CCN(C(=O)c3ccc(OCc4c(C)noc4C)cc3)CC2)cc1,-2,-2%,-1,-32*,-2,8
O=C(COc1coc(CN2CCN(c3ccc(F)cc3)CC2)cc1=O)Nc1ccccc1,6,-3%,0,-7,-4,0
O=C(COC(=O)C1CC1)NCCc1ccccc1,/,-2%,/,/,/,/
COc1cc(NC(=O)C2CCN(c3nnc(C)c4c(C)n(-c5ccccc5)nc34)CC2)cc(OC)c1,5,1%,-1,-40*,-2,2
Cc1ccc(NC(=O)COC(=O)Cn2nc(-c3ccc(F)cc3)oc2=O)cc1C,/,-1%,/,/,/,/
COc1ccc(O)c(CN2CCC3(CCC(CNC(=O)C4CCCO4)O3)CC2)c1 (stereo not given),/,-6%,/,/,/,/
OC(COc1ccc(OCC(O)CN2CCCCCC2)cc1)CN1CCCCCC1 (stereo not given),7,-2%,0,14,2,-1
O=C(COC(=O)CNC(=O)C1CCCCC1)NC1CC1,/,-4%,/,/,/,/
COc1ccc(C2C(C#N)=C(C)NC3=C2C(=O)c2ccccc23)cc1 (stereo not given),-1,-2%,0,1,5,1
O=C(NCc1ccc2c(c1)OCO2)C(=O)NCC1CCCO1 (stereo not given),0,-2%,0,-9,1,1
O=[N+]([O-])c1ccc(/C=N/NC(=S)Nc2ccccc2)o1,-4,-3%,-1,-3,-4,9
COc1cc(/C=C2\SC(=S)N(CC(=O)NC(C)(C)C)C2=O)cc(OC)c1OC,-3,-3%,2,-61*,-10,11
Cc1c(C(=O)NCC2COc3ccccc3O2)oc2ccc(S(=O)(=O)N3CC(C)CC(C)C3)cc12 (stereo not given),-1,-3%,1,-31*,-3,3
CCC(C)(C)NC(=O)CN(C(=O)C(=O)Nc1ccc2c(c1)OCCO2)N1CCOCC1,-5,-1%,1,1,-9,-1
Cc1nn(-c2cccc(C(F)(F)F)c2)c(=O)c2noc(C)c12,-1,0%,-1,-3,8,1
Cc1cc2c(s1)c1cnn(Cc3ccccc3Br)c(=O)c1n2C,-2,/,-2,5,-6,2
O=C(CSCc1c(F)cccc1Cl)NCc1ccco1,4,-2%,0,1,3,-1
O=[N+]([O-])c1ccc(NC(=S)N2CCc3ccccc3C2)cc1,-1,-2%,0,-33*,-10,13
